Bioassay records: PubChem BioAssay, National Center for Advancing Translational Sciences (NCATS)
In the library only some 3.2% were active in any assay of this set; here they are far more common.
Nrf2 inh = Nrf2 pathway inhibition | Potency, µM (titrated, usually from 46 µM), actives largely listed as inhibitors | 360,000 tested, 2.1% active | A549 ARE-Fluc reporter, luciferase luminescence, 18-24 h; also: nearly all actives have a fitted effect of over 60% in size
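Nrf2 activity is the BugLite luminescence, read 15 min after reagent at room temperature, following CellTiter-Fluor cytotoxicity readout (30 min, 37C). Compound titrations were applied for 18-24 h to 5000 A549 ARE_Fluc cells/well in 5% FBS OPTI-MEM.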
IL2 activator = IL-2 activation | IL-2 activation reporter assay, cell-based qHTS; stimulated with anti-CD3/CD4/CD28 beads; in transgenic mouse T cells | activation, % (series mostly up to about 46 µM) | 360,000 tested, 0.065% active; in the data active = activation above about 50%; inconclusive = mostly about 30% to 49%
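Screening format: compound pinned onto unstimulated transgenic mouse T cells, 60 min incubation, then anti-CD3/anti-CD4/anti-CD28 bead stimulation for 18 hours at 37 degrees C, followed by EGFP and DsRed detection.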
p53 reactivator = mutant p53 re-activation in reporter cells. H1299 p53-A138V BP100-luciferase reporter, luminescence, 24 h. Potency, µM (top dose mostly 92.2 µM), usual class: activators. 320,000 tested, 0.063% active; also: nearly all actives have a fitted effect of over 45% in size
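p53-null H1299 cells stably carrying temperature-sensitive p53-A138V and a BP100-luciferase reporter were pinned with compounds (4-point, 1:5 series) and held 24 hrs at 37 deg C. Luminescence was read 10 min after detection reagent.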
Nrf2 activator = Nrf2 pathway activation | AREc32 ARE-luciferase reporter (MCF7-derived line), luminescence, 24 h | 410,000 tested, 0.31% active | Potency, µM (titrated, usually from 46.1 µM), most hits filed as activators | AID 624171; also: nearly all actives have a fitted effect of over 65% in size
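Steps: seed AREc32_Fluc cells (1000/well, 5% FBS OPTI-MEM); incubate overnight at 37 deg C; add 23 nL compound; incubate 24 hr; add Steady-Glo; hold 30 min RT; read luminescence.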
BRCA1 expr up = BRCA1 expression activation; 380,000 tested, 1.1% active; MCF7-BRCA1-FFLuc reporter, luminescence, 48 h; response scale: scaled: vehicle 0%, 10 µM genistein 100%; Potency, µM (series often up to 46.1 µM), most hits filed as activators; AID 624202; also: nearly all actives have a fitted effect of over 80% in size
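Activators of BRCA1 expression were detected as increased firefly luciferase luminescence in engineered MCF7 cells after 48 h compound incubation. Signals were scaled to genistein 10 microM as full activation.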
A549 viability = kills or reduces viability of A549 cells in Nrf2 counter-screen. A549 ARE-Fluc cells, CellTiter-Fluor viability, 18-24 h. Potency, µM (top dose mostly 46 µM), actives largely listed as inhibitors. 390,000 tested, 0.16% active. AID 504648
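Cytotoxicity counterscreen: CellTiter-Fluor fluorescence was measured in A549 ARE_Fluc cells after 18-24 h of compound exposure in a concentration series. The subsequent BugLite luminescent read reports ARE-luciferase activity.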
Numbers stand for hits; – = inactive; ? = inconclusive; · = no result given. Unless noted, calls follow the shape of the dose curve; as a rule, active = well fitted curve in the direction sought with a large enough effect; inconclusive = small, poorly fitted or top-dose-only effect, or another doubt; inactive = no such curve, though single readings can be large; an effect the other way counts as inactive or inconclusive.

SMILES	Nrf2 inh	IL2 activator	p53 reactivator	Nrf2 activator	BRCA1 expr up	A549 viability
COc1ccc(NC(=O)CSc2ccccn2)cc1OC	–	–	·	–	–	–
CC(=O)Nc1ccc2nc(NC(=O)c3ccc([N+](=O)[O-])s3)sc2c1	·	·	–	·	·	·
Cc1cccc(CCNC(=O)c2cc3ccccn3n2)c1	?	·	·	–	·	–
COc1ccc(/C=N/Nc2ccc([N+](=O)[O-])cc2)cc1O	–	–	?	–	8.9µM	–
O=C(OCC#CCSc1nnc(-c2cccc3ccccc23)o1)c1cccc(F)c1	–	·	·	·	·	–
CC(Cc1ccccc1)NC(=O)c1cc2ccccc2o1 (stereo unspecified)	?	–	?	–	7.08µM	–
O=C(C1CCCN(S(=O)(=O)c2cccc3nsnc23)C1)N1CCc2ccccc2C1 (stereo unspecified)	14.6µM	–	–	–	–	–
CN(C)/C=C/c1oc2ccc(O)cc2c1[N+](=O)[O-]	?	–	–	–	–	16.4µM
NC(=O)C1CCN(c2nc(-c3cc4ccccc4o3)cs2)CC1	–	–	–	–	11µM	–
O=C(O)CN1C(=O)c2ccc(Oc3ccc([N+](=O)[O-])cc3)cc2C1=O	–	–	–	–	–	–
CCc1nc2sc3c(N4CCC(C)CC4)ncnc3c2c2c1CCCC2	–	·	·	–	·	?
O=S(=O)(Nc1cccc2cccnc12)c1ccc(Br)cc1	8.2µM	·	·	·	·	?
CC(=O)N(C1=C(N2CCOCC2)C(=O)c2ccccc2C1=O)c1ccc(C(=O)O)cc1	?	–	–	–	–	?
CCCCCCOc1ccc(/C=C/C(=O)N2CCOCC2)cc1OC	?	–	–	–	–	–
Cc1c(N/N=C(\C#N)C(=O)c2ccc(Cl)cc2)c(=O)n(-c2ccccc2)n1C	?	–	–	–	–	?
CC(=O)Nc1ccc(C(=O)Nc2nc(-c3ccccn3)cs2)cc1	–	–	–	–	–	–
COc1ccccc1OCc1ccc(C(=O)Nc2ccc(C)c(C)c2)o1	·	·	·	–	·	–
CSc1ccc(CN(C)C(=O)CNC(=O)c2sc3ccccc3c2Cl)cc1	10µM	–	–	–	–	?
Cc1cc(C)c(/C([O-])=C(/C(=S)Nc2ccc(SC(F)F)cc2)[n+]2ccccc2)cc1C	–	–	–	–	–	–
Cn1cc(C(=O)NCCc2ccccc2)c(=O)c2cc(S(=O)(=O)N3CCCCCC3)ccc21	–	·	·	–	·	–
COc1ccc(C=C2SC(=S)NC2=O)c(OC)c1OC	?	–	·	–	–	15µM
CCCn1nc(C(=O)Nc2nc(-c3ccccn3)cs2)c2ccccc2c1=O	8.2µM	–	–	–	–	–
Cc1cccc(NC(=O)COc2ccc(Br)cc2/C=N/O)c1	?	–	?	–	4.5µM	–
Cn1c(=O)n(C)c2cc(N3CCCCC3)c(NC(=O)c3ccc(C(C)(C)C)cc3)cc21	–	·	·	–	·	–
CCn1c(=O)c([N+](=O)[O-])c(NCc2ccco2)c2ccccc21	–	–	–	8.9µM	–	?
SMILES	Nrf2 inh	IL2 activator	p53 reactivator	Nrf2 activator	BRCA1 expr up	A549 viability
CCOC(=O)c1c(C)[nH]c(N=Nc2ccc(OC)cc2)c1C	?	–	–	–	6.31µM	–
CCOc1ccc(NC(=O)N2CCc3ccccc3C2)cc1	–	–	–	–	–	–
O=C(c1ccc2c(=O)n(C3CCCC3)c(=S)[nH]c2c1)N1CCCCCC1	16µM	–	–	–	–	–
COc1cccc(C=NN2CCCCCC2)c1OC	?	–	·	–	11µM	–
Cc1ccc(SC(C)C(=O)Nc2ccncc2)cc1 (stereo unspecified)	13µM	–	–	–	–	–
N#C/C(=N\Nc1cccc(F)c1)C(=O)C1CC1	21µM	–	–	–	–	?
CCOc1ccc(NC(=O)CSc2nnc(-c3ccc(OCC)cc3)o2)cc1	–	·	·	–	–	–
